High-throughput results as filed in PubChem BioAssay.
In the library only some 3.8% were active in any assay of this set; here they are far more common.
A549 viability – counter-screen for Nrf2 inhibitors: cytotoxicity in A549 cells; A549 ARE-Fluc cells, CellTiter-Fluor viability, 18-24 h; Potency, µM (titrated, usually from 46 µM), for inactives: at the top dose activity change, negative = cytotoxicity, actives largely listed as inhibitors; 390,000 compounds, 0.16% hits; AID 504648; further: on the % scale 0 is the no-effect control and ±100 the full control effect
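A549 ARE_Fluc cells in 5% FBS OPTI-MEM were exposed to compounds in concentration-response for 18-24 h at 37 deg C. Viability was read by CellTiter-Fluor fluorescence (Ex 405/Em 525) after 30 min, before the luciferase read.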
S2 tox – viability counter-screen for ATXN expression inhibitors; AID 651635; S2 cells (HEK-293 line with an ATXN2-luciferase reporter) viability, CellTiter-Fluor protease fluorescence, 24 h; Potency, µM (top dose mostly 56.7 µM), hits mostly cytotoxic; 400,000 compounds, 0.49% hits; further: nearly all actives have a fitted effect of over 40% in size
Nrf2 block – blocks Nrf2 signaling. A549 ARE-Fluc reporter, luciferase luminescence, 18-24 h. Potency, µM (titrated, usually from 46 µM), for the others: at the top dose activity change, negative = inhibition, hits mostly inhibitors. 360,000 compounds, 2.1% hits. AID 504444; further: on the % scale 0 is the no-effect control and ±100 the full control effect; nearly all actives have a fitted effect of over 60% in size
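In this cell-based qHTS, ARE-driven firefly luciferase in A549 cells reports Nrf2 activity; the luminescent signal after BugLite lysis is the measured value, with a prior CellTiter-Fluor read for cell health.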
HepG2 tox – counter-screen for TGF-b inhibitors: cytotoxicity in HepG2 cells; AID 588856; Potency, µM (series often up to 46.1 µM), inactives show at the highest dose activity change, negative = cytotoxicity, hits mostly cytotoxic; 410,000 compounds, 0.76% hits; HepG2 CAGA-GFP viability, ATP luminescence, 18 h
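CellTiter-Glo luminescence gave cytotoxicity after 18 hours at 37 degrees C. The cells were HepG2 CAGA-GFP in 1% FBS DMEM, stimulated with 500 pg/mL TGF-beta after compound addition. %Activity was normalised to no-cell wells (complete cell-killing) and DMSO (no toxicity), and curves were fitted and classified.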
TGFb SMAD3 inh – inhibitors of TGF-b signaling | AID 588855 | HepG2 CAGA-GFP TGF-b/SMAD3 reporter, GFP fluorescence, 18 h; TGF-beta stimulated, 500 pg/mL final | 410,000 compounds, 1.2% hits | Potency, µM (top dose mostly 46.1 µM), without a hit: top-dose activity, negative = inhibition, hits mostly inhibitors; further: on the % scale 0 is the no-effect control and ±100 the full control effect; nearly all actives have a fitted effect of over 65% in size
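Using HEPG2 CAGA-GFP reporter cells at 1000 cells/well, we pinned test compounds, stimulated with recombinant TGF-beta (500 pg/mL final) and measured total well GFP after 18 h.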
ATXN2 expr inh – reduces ATXN2 reporter expression in HEK-293 cells; AID 1745845; Potency, µM (highest dose often 57 µM), without a hit: at the top dose activity change, negative = inhibition, hits mostly inhibitors; HEK-293 ATXN2-luciferase reporter, luminescence, 24 h; 360,000 compounds, 0.72% hits; further: on the % scale 0 is the no-effect control and ±100 the full control effect; nearly all actives have a fitted effect of over 55% in size
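ATXN2-luciferase reporter cells (luciferase flanked by upstream and downstream ATXN2 gene portions) were treated 24 h at 37 °C with compounds at up to 57 uM. SteadyGlo luminescence gave expression; GF-AFC fluorescence gave viability.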
The depositor's hits bear a star; i = inactive; ? = inconclusive; · = no result shown. The call rests on the fitted dose curve; in most records, active means well fitted curve in the direction sought with a large enough effect; inconclusive means small, poorly fitted or top-dose-only effect, or another doubt; inactive means no such curve, though single readings can be large; an effect the other way counts as inactive or inconclusive. Potency means the concentration at half of the fitted maximal effect.

SMILES | A549 viability | S2 tox | Nrf2 block | HepG2 tox | TGFb SMAD3 inh | ATXN2 expr inh
C/C(CC(=O)Nc1cccnc1)=N\NC(=O)C(C)Oc1ccc(Cl)cc1Cl (stereo unspecified) | -8% | i | ? | 3% | 1% | -15%
COc1ccccc1-c1sc2ccccc2c1-c1ccc(OCCN2CCCCC2)cc1 | -12% | · | 3% | 11µM* | ? | -7%
COc1ccc(OCc2nc3ccccc3n2Cc2ccc(C(C)(C)C)cc2)cc1 | 1% | i | ? | -26% | 16µM* | 56%
Cc1ccc(C(=O)c2cccc(N)c2)cc1C | 0% | i | 5.8µM* | -4% | 2% | ·
CN1N=C(N)c2cn(C3OC(COP(=O)(O)O)C(O)C3O)c3ncnc1c23 (stereo unspecified) | -12% | i | -19% | -41% | 0.28µM* | 16%
COc1ccccc1C(=O)NC(=S)/C=C1/N(C)c2ccccc2C1(C)C | ? | ? | ? | -3% | 22µM* | 0%
Cc1cc(CSc2ccccc2)ccc1NC(=O)COc1ccccc1 | -9% | i | ? | -21% | -6% | 4%
CC(=O)N1c2ccc(S(=O)(=O)NCC3CCC(C(=O)NC4CCC(C)CC4)CC3)cc2CC1C (stereo unspecified) | 3% | i | 16µM* | -14% | -5% | -17%
COc1ccc(/C=N/n2cnc3c([nH]c4ccc(C)cc43)c2=O)cc1CN1CCCC1 | 11% | · | 5% | -60% | ? | ·
O=C(Nc1cccc(Br)c1)c1ccc(CN2CCc3ccccc3C2)cc1 | -18% | i | 8.2µM* | -18% | ? | -32%
Cc1c(CN2CCC(C(=O)Nc3cccc(-c4cccc(Cl)c4)c3)CC2)cnn1C | -5% | ? | -5% | -95% | ? | ·
CN(C)c1ccc(NC(=O)CCSc2nc(-c3ccco3)cc(C(F)(F)F)n2)cc1 | -13% | · | ? | -29% | -16% | ·
O=C(OCCN1CCOCC1)c1ccc2c(c1)OCCO2 | 6% | i | ? | -30% | 4% | 10%
COc1ccc(N(C(=O)/C=C\C(=O)Nc2ccc(Cl)cc2)C(C(=O)NCc2ccco2)c2ccc(C)cc2)cc1 (stereo unspecified) | -16% | · | · | -45% | 13µM* | ·
CN[C@@H](C)C(=O)N[C@H]1CN(C(=O)CC(C)C)CC[C@H]2CC[C@@H](C(=O)NC(c3ccccc3)c3ccccc3)N2C1=O | · | · | · | · | · | -3%
Fc1ccc(-c2c[nH]c(=S)n2Cc2ccccc2)cc1 | 11% | i | 11% | -40% | -18% | -1%
COCCCNC(=O)CCCn1c(=O)c2ccccc2n(Cc2cccc([N+](=O)[O-])c2)c1=O | 1% | i | 6% | -2% | ? | -6%
COC(CNC(=O)C1CCCN1C(=O)OCc1ccccc1)OC (stereo unspecified) | 4% | i | -9% | -4% | -9% | 12%
CCOC(=O)C1=C(c2ccccc2)NC(SCC(=O)Nc2ccccc2C)=C(C#N)C1c1ccco1 (stereo unspecified) | · | i | ? | -5% | -28% | -7%
COc1c(Cl)cc(C(=O)Nc2cc(-c3nc4ccccc4[nH]3)ccc2C)cc1Cl | -19% | 10µM* | ? | -37% | ? | ?
Cc1c(C)c2cccnc2c2ncccc12 | 5.8µM* | ? | ? | -35% | 10µM* | ?
Cc1ccc(C)c(C(=O)COC(=O)Cn2c(C)csc2=O)c1 | 2% | i | 2% | 1% | 8% | 7%
O=C(CNc1ccc(Br)cc1)Nc1cccc(S(=O)(=O)N2CCCC2)c1 | ? | i | 21µM* | -27% | -15% | -5%
CSc1ccc(CN2CCN(Cc3ccc([N+](=O)[O-])cc3)CC2)cc1 | -11% | ? | 8.2µM* | -2% | 0% | -13%
CC1CCN(S(=O)(=O)c2ccc3nc(NCc4ccc(N(C)C)cc4)ccc3c2)CC1 | ? | ? | ? | -12% | ? | ?
